Over roughly 68,000 sequences, “fluorescence intensity (a.u.)” has its median near 9,100; the highest 2% begin near 16,000. What follows is part of a selection rich in the highest values, with near analogues and random picks from the rest.

This note sets out measurements from article PMC7819943, “Rice protein-binding microarrays: a tool to detect cis-acting elements near promoter regions in rice”.

Sequence of OsWRKY34 (Q0JBA9 entry or part of it): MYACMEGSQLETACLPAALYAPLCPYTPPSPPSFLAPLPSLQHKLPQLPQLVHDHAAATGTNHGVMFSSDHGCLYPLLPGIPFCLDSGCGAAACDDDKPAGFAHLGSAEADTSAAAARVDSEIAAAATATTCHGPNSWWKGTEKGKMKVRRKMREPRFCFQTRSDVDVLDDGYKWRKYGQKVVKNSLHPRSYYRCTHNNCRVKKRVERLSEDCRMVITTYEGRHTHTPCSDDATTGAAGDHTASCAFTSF

The target in this assay is OsWRKY34 (Oryza sativa, UniProt Q0JBA9 1-250). Kind of assay: protein-binding microarray (RPBM); PBS, 2% BSA, 51.3 ng/ul salmon testes DNA, 50 uM zinc acetate, 200 nM TF, 25 C, 1 h; high values mean tight binding. The note with it: protein: recombinant; tags: N-terminal polyhistidine and DsRed monomer fusion (pET32a); label: CyDye5-dUTP incorporated in the synthesized complementary strand; 3' TTTTT single-stranded linker to array surface; dsDNA, one strand shown. A digest of the protocol:
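The binding signal is fluorescence intensity per array feature (arbitrary units). Readings came from an Axon 4000B scanner after a washed, 2% BSA-blocked, double-stranded custom Agilent array had been incubated for 1 h at 25 °C with 200 nM protein and 50 µM zinc acetate. The protein was a Ni–NTA-purified transcription factor fused N-terminally to polyhistidine and DsRed, expressed in E. coli BL21-CodonPlus.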
Take “TCCCCGTTACCGAGCGCCGCCGCCTCCGCCTCCACCTCTACGGAGTCACCTAGTGCAG”: the binding signal was 10100 fluorescence intensity (a.u.).

On to “TTTCTTGGTCTTTGGGTTAAATGTGGTTATGCCTTATATTCGGAGTCACCTAGTGCAG”, for which the binding signal was 8260 fluorescence intensity (a.u.).

On to “TCTCTCTCTCGTCGTCTCGCGTCTCTTCTCTCAACCGCGACGGAGTCACCTAGTGCAG”, for which the binding signal is 13800 fluorescence intensity (a.u.).

Turning to “GAAATATTTGACACCGTTGACTTTTTAGCATATGTTTGACCGGAGTCACCTAGTGCAG”, the binding signal was 30700 fluorescence intensity (a.u.).

Take “GGTTTTAAAGGGGTTCCATACACGTATGATAATAAGAGACCGGAGTCACCTAGTGCAG”: the binding signal was 8180 fluorescence intensity (a.u.).

In the case of “TTCCTAGTACTATCTGCGTTGCGTTGACTGACATGTGGGCCGGAGTCACCTAGTGCAG”, the binding signal was 17000 fluorescence intensity (a.u.).

In the case of “TGTTGTTGTGGTGGTGGTGGTGGTGGTAGTGCGTGAGTGACGGAGTCACCTAGTGCAG”, the binding signal was 21200 fluorescence intensity (a.u.).

On to “GAGTTATCCTCACCACCCACCGCTCGTCGCCTCCACTCCGCGGAGTCACCTAGTGCAG”, for which the binding signal was 8120 fluorescence intensity (a.u.).

Turning to “GTATTTTAATGTATGACATTGTTGACTTTTTGATTAACGTCGGAGTCACCTAGTGCAG”, the binding signal is 13000 fluorescence intensity (a.u.).

With “GCTGTTTGACTTTTTCTTAATTAAGCTTCTTTATGTTTGACGGAGTCACCTAGTGCAG”, the binding signal was 19700 fluorescence intensity (a.u.).

With “TTGCTCTCACATTTCGTGCACTACATCTTCTCGGTGGTCCCGGAGTCACCTAGTGCAG”, the binding signal is 8380 fluorescence intensity (a.u.).

Take “GCTTCGGCTCGGGGTGGGTTGGGTTGGGTTGGGTTCGATGCGGAGTCACCTAGTGCAG”: the binding signal is 32400 fluorescence intensity (a.u.).

Consider “GTTCTCTTTTTTGTTTGTCTTTCCTAGTGCAATATGTTTCCGGAGTCACCTAGTGCAG”, for which the binding signal is 10700 fluorescence intensity (a.u.).

In the case of “GCGCTACTTCGCTCGACCACCCGCCCGCCTTCCACTGCCACGGAGTCACCTAGTGCAG”, the binding signal is 8550 fluorescence intensity (a.u.).

With “CACAGCGTCCACACCCGCGCCGCCGCCGCCCTCACCCTCGCGGAGTCACCTAGTGCAG”, the binding signal was 8760 fluorescence intensity (a.u.).

“AGGGCGCCGTCGTTCGTCATGCTGCTTCCGCCGCATCCTGCGGAGTCACCTAGTGCAG”: the binding signal was 9240 fluorescence intensity (a.u.).

As to “AGTCAATATCTTGCTTTGATACCTTTTTTTTTGCATTTTTCGGAGTCACCTAGTGCAG”, the binding signal is 8050 fluorescence intensity (a.u.).

As to “GATTTGGGTTGAAATATGATATGGGTTGGATTGGTTTGGACGGAGTCACCTAGTGCAG”, the binding signal was 16100 fluorescence intensity (a.u.).

For the sequence “GGCACGCTACTACTCCTACTATATGATAAAAAAACACTACCGGAGTCACCTAGTGCAG”, the binding signal was 8150 fluorescence intensity (a.u.).

In the case of “AGTTGTTCTTCTCAGCAGGTTGCTGTCATCTTAGACTTTTCGGAGTCACCTAGTGCAG”, the binding signal was 8410 fluorescence intensity (a.u.).

“CCGGTGATGTTTTTATTTTTCTTCCGGTTCTTTTTCTCAACGGAGTCACCTAGTGCAG”: the binding signal is 12300 fluorescence intensity (a.u.).

Take “CTTGGCTGTTCTTGGGTGGGTGAGGTGGGGCGGTCGGATCCGGAGTCACCTAGTGCAG”: the binding signal is 17100 fluorescence intensity (a.u.).

In the case of “ATATTGGTGGGCGCGGATTTTAATAGGTGGGCGGTGGATTCGGAGTCACCTAGTGCAG”, the binding signal is 8430 fluorescence intensity (a.u.).

For “TAGTATATACATGGGTGTTTGGGAGAGAGGGGCTAAACTTCGGAGTCACCTAGTGCAG”, the binding signal is 9540 fluorescence intensity (a.u.).

On to “TTATGGGTATGTCACCAGGGGTTTAATCTTTCATTTTCAACGGAGTCACCTAGTGCAG”, for which the binding signal is 12300 fluorescence intensity (a.u.).

Take “CACGACCTTAAGCCTCATAATTTGGACAATCACAGCAACTCGGAGTCACCTAGTGCAG”: the binding signal is 9170 fluorescence intensity (a.u.).

For “GCACCCCTGTTTTCTCAGCGATCATGGCTGTAATACTGAACGGAGTCACCTAGTGCAG”, the binding signal is 8070 fluorescence intensity (a.u.).

Regarding “TGTGGTGGAGGCCGGCTGGGTTCTCTTGGGGTTTGGCCGGCGGAGTCACCTAGTGCAG”, the binding signal was 10400 fluorescence intensity (a.u.).

On to “ACCTTTTATGGTGGGGTAGGAGTAGGTGACGGTGGAGATTCGGAGTCACCTAGTGCAG”, for which the binding signal is 19000 fluorescence intensity (a.u.).

In the case of “CGACTGCAGCTGATCCGGATTCAACACGGACATAGTACACCGGAGTCACCTAGTGCAG”, the binding signal is 8550 fluorescence intensity (a.u.).

For the sequence “TGCTTTTGTATTTTTTTTGCTGTGTATATATCATAAACTTCGGAGTCACCTAGTGCAG”, the binding signal is 8550 fluorescence intensity (a.u.).

In the case of “ATTCCTCCGCCACAACACCACGCTGACCACAGTCCACCGTCGGAGTCACCTAGTGCAG”, the binding signal is 8360 fluorescence intensity (a.u.).

“AGATCAGGTTTTCTCTTTGGTTGATTGTGTGTGGAAGATCCGGAGTCACCTAGTGCAG”: the binding signal was 10100 fluorescence intensity (a.u.).

Regarding “GATTTTTCTTTACATGTTCTTTTTCATCGATCTTTTGAGACGGAGTCACCTAGTGCAG”, the binding signal was 9460 fluorescence intensity (a.u.).

“TTAAACGGTCATTCTTGTGTTTTTCCTGTATTTTCTAATCCGGAGTCACCTAGTGCAG”: the binding signal is 9220 fluorescence intensity (a.u.).

Regarding “AGGGAGCCTATTTTAATGTATGACACCGTTGACTTTTTTGCGGAGTCACCTAGTGCAG”, the binding signal was 19200 fluorescence intensity (a.u.).

For the sequence “AGTTTGTGTGTGTAGGAAAGTTTTGATGTGATGAAAAAGTCGGAGTCACCTAGTGCAG”, the binding signal was 8680 fluorescence intensity (a.u.).

In the case of “TTCTTGATCTTTCTGGTTTCTACTGGTTGATTGTACACTTCGGAGTCACCTAGTGCAG”, the binding signal was 8500 fluorescence intensity (a.u.).

On to “TAGGTCTGCTTCAGAGATGGGGTTAGGGTTAGATTTGTTCCGGAGTCACCTAGTGCAG”, for which the binding signal was 14000 fluorescence intensity (a.u.).

Take “AATCTCGTTCCTTGCTGTTGTGACTAGTATCGTTGCCTACCGGAGTCACCTAGTGCAG”: the binding signal is 10500 fluorescence intensity (a.u.).

As to “TTTTAACATTTTTCTTGCACTGTTTGACCATTCGTCTTATCGGAGTCACCTAGTGCAG”, the binding signal was 10400 fluorescence intensity (a.u.).

For “CATTTTTTTAGCTTGTTCTTCCTTGTGTCACAAACATTTCCGGAGTCACCTAGTGCAG”, the binding signal is 11300 fluorescence intensity (a.u.).
